# In PubChem BioAssay AID1645838 (ICCB-Longwood Screening Facility, Harvard Medical School, 2021):
# Where “and” joins values, the source holds several entries; their conditions need not be identical. Identical values can stand only once. Hit rate of the full screen: of about 2,000 compounds, about 100 (5%) were called active. The sample holds actives, similar compounds and a random draw of the others, so the mix is not that of the screen. No stated cut-off is given here; in the data, active means z-score above about 2; inactive means the rest.
# Test: supercomplex reporter luminescence per Hoechst cell count – Hoechst nuclei count (AID 1645838);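 further: control cybrid cells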;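 on z-score: higher means more mitochondrial supercomplex formation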
# Conditions: Cells, luminescence/Hoechst cell count ratio; for z-score: stronger effect = higher value; for cell count: measured here: cell number, Hoechst nuclei count; for outcome: library stock 10 mM
# [1] = library stock concentration (final well concentration not given) 80 uM
# [2] = library stock concentration (final well concentration not given) 400 uM
# [3] = library stock concentration (final well concentration not given) 2 mM
# [4] = library stock concentration (final well concentration not given) 10 mM
# [5] = library stock concentration (final well concentration not given) 46 uM
# [6] = library stock concentration (final well concentration not given) 278 uM
# [7] = library stock concentration (final well concentration not given) 1.67 mM
smiles,measurement,setting,value
COC(=O)CCCCCC[C@@H]1[C@@H](CCC(O)C#Cc2ccccc2F)[C@H](O)C[C@@H]1O (some centres not stated),z-score,,-0.523 (inactive)
same,cell count,,5390
CCCCC[C@H](O)/C=C/[C@@H]1[C@H]2C[C@H](CCCCC(=O)O)O[C@H]2C[C@H]1O,z-score,,0.18 (inactive)
same,cell count,,5310
COc1cc(N2CCC(C(N)=O)CC2)ccc1Nc1nc(N)c(Cl)c(Nc2ccccc2S(=O)(=O)C(C)C)n1,z-score,[1],-0.397 (inactive)
same,z-score,[2],-0.357 (inactive)
same,z-score,[3],-0.497 (inactive)
same,z-score,[4],-0.438 (inactive)
same,cell count,[1],5060
same,cell count,[2],4660
same,cell count,[3],4640
same,cell count,[4],4760
COc1cc2ncnc(Nc3cc(Br)c(O)c(Br)c3)c2cc1OC,z-score,[1],-0.757 (inactive)
same,z-score,[2],-0.502 (inactive)
same,z-score,[3],-0.971 (inactive)
same,z-score,[4],-0.687 (inactive)
same,cell count,[1],4740
same,cell count,[2],4630
same,cell count,[3],5420
same,cell count,[4],5090
C#Cc1cccc(Nc2ncnc3cc(OCCOC)c(OCCOC)cc23)c1,z-score,[1],0.334 (inactive)
same,z-score,[2],0.287 (inactive)
same,z-score,[3],-0.186 (inactive)
same,z-score,[4],2.02 (active)
same,cell count,[1],5220
same,cell count,[2],5400
same,cell count,[3],5470
same,cell count,[4],3820
C#Cc1cccc(Nc2ncnc3cc4c(cc23)OCCOCCOCCO4)c1,z-score,[1],-0.401 (inactive)
same,z-score,[2],-0.555 (inactive)
same,z-score,[3],-0.372 (inactive)
same,z-score,[4],-0.218 (inactive)
same,cell count,[1],5760
same,cell count,[2],5920
same,cell count,[3],5800
same,cell count,[4],5980
C[C@H](N)C(=O)CCCCCC(=O)O,z-score,,-0.273 (inactive)
same,cell count,,5410
NCCCNCCCCN(CCCN)[N+]([O-])=NO,z-score,,1.09 (inactive)
same,cell count,,5110
COc1ccc2cc(CC(=O)O)ccc2c1,z-score,,-0.782 (inactive)
same,cell count,,5780
CCCCC[C@H](O)/C=C/[C@H]1CC[C@H](O)[C@@H]1CCCCCCC(=O)O,z-score,,-0.59 (inactive)
same,cell count,,5510
CN(C)C1CCN(C(=O)c2ccc(NC(=O)Nc3ccc(-c4nc(N5CCOCC5)nc(N5CCOCC5)n4)cc3)cc2)CC1,outcome,,inactive; censored for cell count
same,z-score,[1],-0.0957 (inactive)
same,z-score,[2],0.581 (inactive)
same,z-score,[3],2.23 (active)
same,cell count,[1],5680
same,cell count,[2],4160
same,cell count,[3],1900
CNC(=O)Nc1ccc(-c2nc(N3CC4CCC(C3)O4)c3cnn(C4CCC5(CC4)OCCO5)c3n2)cc1,outcome,,inactive; censored for cell count
same,z-score,[1],1.01 (inactive)
same,z-score,[2],1.56 (inactive)
same,z-score,[3],1.64 (inactive)
same,cell count,[1],2180
same,cell count,[2],1780
same,cell count,[3],1600
O=C(Nc1ccccc1)Nc1ccc(-c2ccc(C(=O)C3CCCC3C(=O)O)cc2)cc1 (configuration not stated),z-score,[1],-0.37 (inactive)
same,z-score,[2],-0.219 (inactive)
same,z-score,[3],-0.285 (inactive)
same,z-score,[4],-0.46 (inactive)
same,cell count,[1],5980
same,cell count,[2],5880
same,cell count,[3],6590
same,cell count,[4],5760
CC(C)CCC[C@@H](C)[C@H]1CC[C@H]2[C@@H]3CC(=O)[C@@]4(O)C[C@@H](O)CC[C@]4(C)[C@H]3CC[C@]12C,z-score,,0.076 (inactive)
same,cell count,,4620
CN(CC=CC#CC(C)(C)C)Cc1cccc2ccccc12,z-score,[5],-0.128 (inactive)
same,z-score,[6],-0.114 (inactive)
same,z-score,[7],-0.2 (inactive)
same,z-score,[4],-0.286 (inactive)
same,cell count,[5],4930
same,cell count,[6],4830
same,cell count,[7],5350
same,cell count,[4],5180
CCCCCCCCC#CCCCCCCCC(=O)c1nc2ncccc2o1,z-score,,-0.992 (inactive)
same,cell count,,5900
CCOC(=O)C(N)Cc1ccc(-c2cc(OC(c3ccc(Cl)cc3-n3ccc(C)n3)C(F)(F)F)nc(N)n2)cc1 (configuration not stated),z-score,[5],-0.503 (inactive)
same,z-score,[6],-0.649 (inactive)
same,z-score,[7],-0.638 (inactive)
same,z-score,[4],1.7 (inactive)
same,cell count,[5],6360
same,cell count,[6],6270
same,cell count,[7],6660
same,cell count,[4],2760
CCCCCCCCCCCCCCCCOC[C@H](COP(=O)([O-])OCC[N+](C)(C)C)OC(=O)NC,z-score,,-1.68 (inactive)
same,cell count,,5690
O=C(c1cc(Cc2n[nH]c(=O)c3ccccc23)ccc1F)N1CCN(C(=O)C2CC2)CC1,z-score,[1],-0.363 (inactive)
same,z-score,[2],-0.127 (inactive)
same,z-score,[3],0.0622 (inactive)
same,z-score,[4],2.51 (active)
same,cell count,[1],6190
same,cell count,[2],5590
same,cell count,[3],5940
same,cell count,[4],3720
Nc1ccccc1NC(=O)c1ccc(CNC(=O)OCc2cccnc2)cc1,z-score,,5.22 (active)
same,z-score,[5],-0.106 (inactive)
same,z-score,[6],-0.0587 (inactive)
same,z-score,[7],4.46 (active)
same,z-score,[4],13.5 (active)
same,cell count,,4300
same,cell count,[5],4680
same,cell count,[6],4820
same,cell count,[7],3240
same,cell count,[4],1730
CC(C)(C)c1ccc(S(=O)(=O)NCc2ccc(C(=O)Nc3cccnc3)cc2)cc1,z-score,[1],-0.216 (inactive)
same,z-score,[2],0.0762 (inactive)
same,z-score,[3],0.362 (inactive)
same,z-score,[4],0.0219 (inactive)
same,cell count,[1],6170
same,cell count,[2],5130
same,cell count,[3],2500
same,cell count,[4],1690
O=C(NCc1cccnc1)c1ccc(CNS(=O)(=O)c2ccc(F)cc2)cc1,z-score,[1],-0.0415 (inactive)
same,z-score,[2],-0.565 (inactive)
same,z-score,[3],-0.611 (inactive)
same,z-score,[4],-0.531 (inactive)
same,cell count,[1],5120
same,cell count,[2],5290
same,cell count,[3],5220
same,cell count,[4],4960
O=c1cc(-c2cccc3c2Sc2ccccc2S3)oc(N2CCOCC2)c1,z-score,[5],-0.163 (inactive)
same,z-score,[1],-0.486 (inactive)
same,z-score,[6],-0.0765 (inactive)
same,z-score,[2],-0.335 (inactive)
same,z-score,[7],-0.27 (inactive)
same,z-score,[3],-0.523 (inactive)
same,z-score,[4],0.302 (inactive) and 0.32 (inactive)
same,cell count,[5],6030
same,cell count,[1],4590
same,cell count,[6],5590
same,cell count,[2],4700
same,cell count,[7],5740
same,cell count,[3],4720
same,cell count,[4],3610 and 4370
CC1CN(CC(=O)Nc2ccc3c(c2)Cc2cccc(-c4cc(=O)cc(N5CCOCC5)o4)c2S3)CC(C)O1 (configuration not stated),z-score,[1],-0.376 (inactive)
same,z-score,[2],-0.656 (inactive)
same,z-score,[3],0.69 (inactive)
same,z-score,[4],4.45 (active)
same,cell count,[1],6150
same,cell count,[2],6090
same,cell count,[3],4680
same,cell count,[4],1840
CCCCCCCCCCCCCCCCCCCCCC(=O)NCCO,z-score,,0.434 (inactive)
same,cell count,,5500
O=C(O)CCC/C=C\C[C@H]1[C@@H](/C=C/[C@@H](O)CCc2ccccc2)[C@H](O)C[C@@H]1O,z-score,,-0.319 (inactive)
same,cell count,,5160
CCCCCC(=O)Nc1c(C)cc(Br)cc1C,z-score,[1],0.207 (inactive)
same,z-score,[2],0.413 (inactive)
same,z-score,[3],-0.729 (inactive)
same,z-score,[4],-0.28 (inactive)
same,cell count,[1],4910
same,cell count,[2],4850
same,cell count,[3],5330
same,cell count,[4],4660
O=C(CCCCc1ccccc1)C(F)(F)C(F)(F)F,z-score,,-0.184 (inactive)
same,cell count,,5310
CC(=O)N[C@@H](CSC/C=C(\C)CC/C=C(\C)CC/C=C(\C)CCC=C(C)C)C(=O)O,z-score,,1.41 (inactive)
same,cell count,,5420
CCC(CO)Nc1nc(NCc2ccccc2)c2ncn(C(C)C)c2n1 (configuration not stated),z-score,[1],-0.719 (inactive)
same,z-score,[2],-0.53 (inactive)
same,z-score,[3],-0.509 (inactive)
same,z-score,[4],0.143 (inactive)
same,cell count,[1],5300
same,cell count,[2],4780
same,cell count,[3],4590
same,cell count,[4],3210
NC(=O)c1cnc(NCCc2ccc(O)c(Cl)c2)nc1NCc1ccccc1,outcome,,inactive; censored for cell count
same,z-score,[5],-1.13 (inactive)
same,z-score,[6],-0.967 (inactive)
same,z-score,[7],6.17 (active)
same,cell count,[5],7430
same,cell count,[6],6770
same,cell count,[7],1590
Cn1cnc2c(NCc3ccccc3)nc(NCCO)nc21,z-score,,0.158 (inactive)
same,cell count,,4830
